The target of experiment [1] is Sphingosine 1-phosphate receptor 4 (Homo sapiens) (UniProt O95977). The experiment can be described thus: S1P4 receptor antagonists, human, confirmation, cell-based (AID 1524; in the data active = inhibition above about 30%). As to conditions: S1P4-expressing cell line, antagonist mode, reporter read-out; at 4.98 µM; active compounds read high.
Experiment [2] has as its target Sphingosine 1-phosphate receptor 1 (Homo sapiens) (UniProt P21453). The experiment can be described thus: S1P1 receptor antagonists, human, counter-screen for S1P4 antagonist project, cell-based (AID 1564; in the data active = inhibition above about 40%;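 note: receptor stimulated with S1P near its EC80; 0% = agonist stimulated wells and 100% = vehicle only wells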). As to conditions: cell-based S1P1 antagonist counterscreen, at 4.98 µM, active compounds read high. On the technique in general: The purpose of a counterscreen is to sort out artefacts and off-target activity.

In experiment [3] the target is Peroxisome proliferator-activated receptor gamma (Homo sapiens) (UniProt P37231). The experiment can be described thus: agonists of PPARgamma SRC-2 coactivator recruitment, confirmation, biochemical, HTS (AID 1297; in the data active = activation above about 22%;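 note: 0% = vehicle alone and 100% = reference agonist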). To be noted: biochemical SRC-2 recruitment by PPARgamma; at 8 µM; active compounds read high.
Experiment [4] shares this target. Description: PPARgamma agonists recruiting SRC-1 coactivator, confirmation, biochemical (AID 1300).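 Note: 0% = vehicle wells and 100% = reference agonist.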 To be noted: PPARgamma–SRC-1 coactivator recruitment biochemical assay; at 8 µM; active compounds read high.
The target in experiment [5] is Peroxisome proliferator-activated receptor gamma (Homo sapiens) + Nuclear receptor coactivator 3 (Homo sapiens) (UniProt P37231+Q9Y6Q9). Description: PPARgamma-driven SRC-3 coactivator recruitment agonists, confirmation, biochemical (AID 1301; in the data active = activation above about 24%;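 note: 0% = vehicle wells and 100% = reference agonist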). As to conditions: biochemical PPARgamma-SRC-3 coactivator recruitment, agonist mode; at 8 µM; active compounds read high.
The target of experiment [6] is Neuropeptide Y receptor type 2 (Homo sapiens) (UniProt P49146). Description: NPY-Y2 potentiators or agonists, confirmation, cell-based (AID 1539; in the data active = activation above about 33%). To be noted: cell-based NPY-Y2 potentiator/agonist assay; at 3.6 µM; active compounds read high.
In experiment [7] the target is Neuropeptide Y receptor type 1 (Homo sapiens) (UniProt P25929). The experiment can be described thus: NPY-Y1 potentiators or agonists, counter-screen for NPY-Y2 potentiator project, cell-based, fluorescence (AID 1651; in the data active = activation above about 45%;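 note: cells stimulated with submaximal NPY then isoproterenol with phosphodiesterase inhibitor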). As to conditions: Y1 HEK293-CNG cells, membrane potential fluorescence; at 3.6 µM; active compounds read high.
Experiment [8] shares this target. Description: NPY-Y1 direct agonists, selectivity assay for NPY-Y2 potentiator project, cell-based, fluorescence (AID 1702;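 active = activation above the mean of DMSO-only control wells plus 3 SD, cut at about 18% in these data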;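 note: cells stimulated with 1 µM isoproterenol plus the PDE inhibitor Ro 20-1724; 0% = isoproterenol with DMSO and no NPY and 100% = 40 nM NPY; Y1 agonists lower the membrane potential dye signal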). To be noted: HEK293 Y1-CNGC, membrane potential fluorescence, agonism; at 3.6 µM; active compounds read high.
A short description of experiment [9]: CNGC cAMP sensor activity inhibitors, counter-screen for NPY-Y2 potentiator project, cell-based, HEK293-CNG parental, membrane potential fluorescence (AID 1703;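 active = inhibition above the control-well mean plus 3 SD of those wells, cut at about 22% in these data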;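 note: 0% = DMSO with isoproterenol and 100% = DMSO without isoproterenol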). To be noted: isoproterenol cAMP, at 3.6 µM, active compounds read high.
Experiment [10] deals with Neuropeptide Y receptor type 2 (Homo sapiens) (UniProt P49146). The experiment can be described thus: NPY-Y2 direct agonists, counter-screen for NPY-Y2 potentiator project, cell-based, fluorescence (AID 1710;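 active = activation above the mean of solvent-only control wells plus 3 SD, cut at about 10% in these data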;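 note: cells stimulated by isoproterenol with no NPY added so direct agonism is tested; 0% = DMSO with isoproterenol alone and 100% = NPY at EC100 plus isoproterenol; agonism lowers probe fluorescence through less cAMP and CNG channel opening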). As to conditions: HEK293 Y2/CNGC cells, membrane potential fluorescence, agonist mode; at 3.6 µM; active compounds read high.
Experiment [11] in a line: growth loss of phage-infected E. coli expressing H. pylori AddAB, confirmation, AddAB inhibitor project, absorbance, E. coli V3065, T4 phage, triplicate (AID 488942;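 active = mean inhibition above a set limit taken from the earlier primary screen, cut at about 13% in these data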;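 note: higher means less bacterial growth since AddAB block lets phage replicate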). To be noted: OD, at 11.9 µM, active compounds read high, T4 phage with gene 2 nonsense mutations.
Experiment [12] in a line: growth loss of RecBCD+ E. coli with mutant T4 phage, counter-screen for AddAB inhibitor project, absorbance, V66 E. coli (AID 488955;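 active = mean inhibition above the mean of solvent-only control wells plus 3 SD, cut at about 4% in these data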;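 note: optical density read after an 18 h incubation at 37 °C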). To be noted: OD growth, at 11.9 µM, active compounds read high.
The nature of experiment [13]: bacterial viability inhibition counter-screen, confirmation, counter-screen for AddAB inhibitor project, absorbance (AID 488956; in the data active = inhibition above about 25%). To be noted: absorbance (AddAB counterscreen), at 11.9 µM, active compounds read high.
For experiment [14], the target named is Nuclear receptor coactivator 3 (Homo sapiens) (UniProt Q9Y6Q9). Description: SRC3 coactivator transcriptional activity inhibitors, confirmation, cell-based, luminescence, quadruplicate (AID 588792;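 active = mean inhibition over 43.08%, the solvent-only control mean plus 3 SD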;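 note: 0% = DMSO treated cells and 100% = gossypol at 36 µM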). To be noted: HEK293 GAL4-SRC3 luciferase reporter, at 3.6 µM, active compounds read high. A general note: A reporter such as luciferase makes a cellular process visible.

Experiment [15] relates to transactivating tegument protein VP16 (Human herpesvirus 1), Gal4-VP16 luciferase reporter. Description: VP16 transactivation inhibitors, counter-screen for SRC3 inhibitor project, cell-based, luminescence, high throughput (AID 588794; in the data active = inhibition above about 30%). As to conditions: mammalian cells, VP16-driven luciferase reporter luminescence; at 3.6 µM; active compounds read high.
The target of experiment [16] is Nuclear receptor coactivator 1 (Homo sapiens) (UniProt Q15788). The experiment can be described thus: SRC1 coactivator transcriptional activity inhibitors, confirmation, cell-based, luminescence, quadruplicate (AID 588820;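 active = mean inhibition above 46.68%, the untreated control wells mean plus 3 SD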;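 note: 0% = DMSO wells and 100% = gossypol 36 µM treated wells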). As to conditions: HEK293 GAL4-SRC1 luciferase reporter, at 3.6 µM, active compounds read high.
A short description of experiment [17]: VP16 transactivation inhibitors, counter-screen for SRC1 inhibitor project, cell-based, luminescence, high throughput (AID 588824; in the data active = inhibition above about 25%). As to conditions: cell-based VP16 transactivation luciferase luminescence; at 3.6 µM; active compounds read high.
The target of experiment [18] is Photoreceptor-specific nuclear receptor (Homo sapiens) (UniProt Q9Y5X4). Description: NR2E3 agonist confirmation in cells, cell-based, luminescence, CHO-S two-hybrid (AID 624378;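 active = average inhibition above a cutoff equal to the mean inhibition of all tested compounds plus one SD, cut at about 70% in these data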;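 note: 0% = DMSO in NR2E3 cells and 100% = DMSO in cells lacking NR2E3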). To be noted: CHO-S mammalian two-hybrid NR2E3-NCOR, luciferase luminescence; at 3.98 µM; active compounds read high.
Experiment [19] is described as follows: GAL4-VP16 reporter modulators, confirmation, counter-screen for NR2E3 agonist project, cell-based, luminescence, CHO-S, high throughput (AID 624379;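 active = mean inhibition above a cutoff equal to the average over all tested compounds plus one standard deviation, cut at about 70% in these data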;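 note: 0% = DMSO with VP16-transfected cells and 100% = DMSO with cells lacking VP16; higher means less reporter light so more repression of VP16 activity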). To be noted: CHO-S GAL4-VP16 luciferase reporter, at 3.98 µM, active compounds read high.
Experiment [20] in a line: StAR promoter reporter inhibitors, counter-screen for LRH-1 inverse agonist project, cell-based, luminescence, high throughput (AID 651611; in the data active = inhibition above about 28%). As to conditions: StAR promoter luciferase reporter counterscreen, at 3.6 µM, active compounds read high.
Experiment [21] has as its target Nuclear receptor subfamily 5 group A member 2 (Homo sapiens) (UniProt O00482). Description: LRH-1 (NR5A2) inverse agonists, retest, confirmation, cell-based, luminescence (AID 651613; in the data active = inhibition above about 42%;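 note: HEK293T cells co-transfected with LRH-1 and StAR promoter luciferase reporter; 0% = vehicle wells and 100% = parental cells lacking receptor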). As to conditions: cell-based LRH-1 luciferase reporter, inverse agonism; at 3.6 µM; active compounds read high.
In experiment [22] the target is Steroidogenic factor 1 (Homo sapiens) (UniProt Q13285). The experiment can be described thus: SF1 (NR5A1) inverse agonists, counter-screen for LRH-1 inverse agonist project, cell-based, luminescence, high throughput (AID 651614; in the data active = inhibition above about 44%;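 note: cells cotransfected with StAR promoter reporter and SF1 expression vector; 0% = vehicle on cells with receptor and 100% = vehicle on cells lacking receptor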). As to conditions: cell-based SF1 luciferase reporter, at 3.6 µM, active compounds read high.
A short description of experiment [23]: VP16 transactivation reporter inhibitors, counter-screen for LRH-1 inverse agonist project, cell-based, luminescence, high throughput (AID 651615; in the data active = inhibition above about 33%). As to conditions: Gal4-VP16 luciferase reporter cells, at 3.6 µM, active compounds read high.
The nature of experiment [24]: growth loss of phage-infected RecBCD+ E. coli, confirmation, RecBCD inhibitor project, absorbance, E. coli V66, T4 gene 2 phage (AID 651982;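 active = mean inhibition over triplicates exceeding the hit threshold derived in the original primary screen, cut at about 11% in these data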). To be noted: E. coli V66 + T4 2- phage, growth OD; at 11.9 µM; active compounds read high.
Experiment [25] in a line: E. coli viability inhibition, counter-screen for RecBCD inhibitor project, absorbance, high throughput (AID 651983; in the data active = inhibition above about 20%;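 note: E. coli strain V66 grown with compound alone and no phage infection; 0% = bacteria with DMSO vehicle only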). As to conditions: absorbance (OD) growth, at 11.9 µM, active compounds read high.
The nature of experiment [26]: growth loss of phage-infected AddAB-carrying E. coli, confirmation, counter-screen for RecBCD inhibitor project, absorbance, E. coli V3065, T4 phage (AID 651984;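 active = mean inhibition above the solvent-only control wells' mean plus 3 SD, cut at about 22% in these data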;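 note: higher means less bacterial growth from phage killing when AddAB is blocked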). As to conditions: E. coli expressing H. pylori AddAB + T4 phage, OD growth; at 11.9 µM; active compounds read high; gene 2 mutant T4, recBCD-deleted host.
The nature of experiment [27]: Gal4-VP16 luciferase reporter inhibitors, counter-screen for COUP-TFII antagonist project, cell-based, luminescence, HEK293 (AID 687007; in the data active = inhibition above about 13%). To be noted: at 8.5 µM, active compounds read high.
The target of experiment [28] is COUP transcription factor 2 (Homo sapiens) (UniProt P24468). The experiment can be described thus: NR2F2 transcriptional activity inhibitors, confirmation, cell-based, luciferase reporter, HEK293, triplicate (AID 687008;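 active = mean inhibition over three repeats above a set limit taken from the earlier primary screen, cut at about 38% in these data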;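 note: 100% = cells given the luciferase reporter alone without the COUP-TF2 vector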). As to conditions: HEK293 NGFI-A luciferase reporter, luminescence; at 8.5 µM; active compounds read high.
Experiment [29] in a line: KLF5 expression inhibitors, confirmation, DLD-1 cells, luminescence (AID 1834;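 active = inhibition above a set limit taken from the earlier primary screen, cut at about 63% in these data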;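 note: 0% = DMSO wells and 100% = LY294002 at 200 µM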). To be noted: DLD-1 KLF5 promoter firefly luciferase reporter, at 4 µM, active compounds read high.
A short description of experiment [30]: cytotoxicity in rat IEC-6 cells, cytotoxicity control for KLF5 inhibitor project, cell-based, luminescence, triplicate (AID 1905; in the data active = inhibition above about 23%;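 note: cells exposed to compounds for 48 hours before viability read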). As to conditions: IEC-6 rat intestinal cells, viability luminescence; at 4 µM; active compounds read high.

SMILES strings stand for the structures. Unmarked numbers belong to inactive results. Some of the results follow. Activity calls are given as the source filed them. Cut-off read from the data, not from the text of the source, unless noted: active = activation above about 20%; inactive = the rest.

Sphingosine 1-phosphate receptor 1 (Homo sapiens), sequence (P21453 whole entry, looked up): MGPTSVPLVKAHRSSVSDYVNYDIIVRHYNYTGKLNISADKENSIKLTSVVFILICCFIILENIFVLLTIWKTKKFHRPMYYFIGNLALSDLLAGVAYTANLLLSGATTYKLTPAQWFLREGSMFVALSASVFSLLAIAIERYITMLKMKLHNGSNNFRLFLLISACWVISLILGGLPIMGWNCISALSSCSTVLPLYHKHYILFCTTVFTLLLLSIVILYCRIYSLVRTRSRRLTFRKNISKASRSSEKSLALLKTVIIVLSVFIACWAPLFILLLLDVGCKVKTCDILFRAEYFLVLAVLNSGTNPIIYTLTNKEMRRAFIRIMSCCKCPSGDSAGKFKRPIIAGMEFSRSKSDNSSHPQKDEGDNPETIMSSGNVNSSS
Sphingosine 1-phosphate receptor 4 (Homo sapiens), sequence (O95977 whole entry, looked up): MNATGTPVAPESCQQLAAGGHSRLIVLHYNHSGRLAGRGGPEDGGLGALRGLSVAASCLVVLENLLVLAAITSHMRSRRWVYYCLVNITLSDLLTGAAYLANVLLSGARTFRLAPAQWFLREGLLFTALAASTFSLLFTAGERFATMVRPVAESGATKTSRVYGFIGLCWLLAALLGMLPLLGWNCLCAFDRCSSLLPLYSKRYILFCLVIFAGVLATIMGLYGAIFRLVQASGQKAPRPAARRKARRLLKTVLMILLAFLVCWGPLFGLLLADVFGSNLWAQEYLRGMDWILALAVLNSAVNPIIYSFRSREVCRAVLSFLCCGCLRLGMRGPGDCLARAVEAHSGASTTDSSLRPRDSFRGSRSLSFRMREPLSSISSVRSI
Peroxisome proliferator-activated receptor gamma (Homo sapiens) + Nuclear receptor coactivator 3 (Homo sapiens), sequence (P37231 whole entry, looked up): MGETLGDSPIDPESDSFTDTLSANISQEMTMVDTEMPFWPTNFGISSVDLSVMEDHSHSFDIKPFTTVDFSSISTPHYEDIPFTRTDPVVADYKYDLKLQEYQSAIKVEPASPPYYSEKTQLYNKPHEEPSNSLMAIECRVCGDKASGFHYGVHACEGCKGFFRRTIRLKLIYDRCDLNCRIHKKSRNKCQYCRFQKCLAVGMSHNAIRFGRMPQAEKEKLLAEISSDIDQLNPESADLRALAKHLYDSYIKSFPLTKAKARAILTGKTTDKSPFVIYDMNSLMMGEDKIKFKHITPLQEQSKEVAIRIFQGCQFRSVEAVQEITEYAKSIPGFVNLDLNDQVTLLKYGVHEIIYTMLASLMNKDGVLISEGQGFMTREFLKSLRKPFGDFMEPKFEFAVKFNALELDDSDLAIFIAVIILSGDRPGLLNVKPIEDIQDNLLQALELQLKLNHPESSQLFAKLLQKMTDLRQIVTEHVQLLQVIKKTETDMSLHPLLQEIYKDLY
Peroxisome proliferator-activated receptor gamma (Homo sapiens) + Nuclear receptor coactivator 3 (Homo sapiens), sequence (Q9Y6Q9 whole entry, looked up): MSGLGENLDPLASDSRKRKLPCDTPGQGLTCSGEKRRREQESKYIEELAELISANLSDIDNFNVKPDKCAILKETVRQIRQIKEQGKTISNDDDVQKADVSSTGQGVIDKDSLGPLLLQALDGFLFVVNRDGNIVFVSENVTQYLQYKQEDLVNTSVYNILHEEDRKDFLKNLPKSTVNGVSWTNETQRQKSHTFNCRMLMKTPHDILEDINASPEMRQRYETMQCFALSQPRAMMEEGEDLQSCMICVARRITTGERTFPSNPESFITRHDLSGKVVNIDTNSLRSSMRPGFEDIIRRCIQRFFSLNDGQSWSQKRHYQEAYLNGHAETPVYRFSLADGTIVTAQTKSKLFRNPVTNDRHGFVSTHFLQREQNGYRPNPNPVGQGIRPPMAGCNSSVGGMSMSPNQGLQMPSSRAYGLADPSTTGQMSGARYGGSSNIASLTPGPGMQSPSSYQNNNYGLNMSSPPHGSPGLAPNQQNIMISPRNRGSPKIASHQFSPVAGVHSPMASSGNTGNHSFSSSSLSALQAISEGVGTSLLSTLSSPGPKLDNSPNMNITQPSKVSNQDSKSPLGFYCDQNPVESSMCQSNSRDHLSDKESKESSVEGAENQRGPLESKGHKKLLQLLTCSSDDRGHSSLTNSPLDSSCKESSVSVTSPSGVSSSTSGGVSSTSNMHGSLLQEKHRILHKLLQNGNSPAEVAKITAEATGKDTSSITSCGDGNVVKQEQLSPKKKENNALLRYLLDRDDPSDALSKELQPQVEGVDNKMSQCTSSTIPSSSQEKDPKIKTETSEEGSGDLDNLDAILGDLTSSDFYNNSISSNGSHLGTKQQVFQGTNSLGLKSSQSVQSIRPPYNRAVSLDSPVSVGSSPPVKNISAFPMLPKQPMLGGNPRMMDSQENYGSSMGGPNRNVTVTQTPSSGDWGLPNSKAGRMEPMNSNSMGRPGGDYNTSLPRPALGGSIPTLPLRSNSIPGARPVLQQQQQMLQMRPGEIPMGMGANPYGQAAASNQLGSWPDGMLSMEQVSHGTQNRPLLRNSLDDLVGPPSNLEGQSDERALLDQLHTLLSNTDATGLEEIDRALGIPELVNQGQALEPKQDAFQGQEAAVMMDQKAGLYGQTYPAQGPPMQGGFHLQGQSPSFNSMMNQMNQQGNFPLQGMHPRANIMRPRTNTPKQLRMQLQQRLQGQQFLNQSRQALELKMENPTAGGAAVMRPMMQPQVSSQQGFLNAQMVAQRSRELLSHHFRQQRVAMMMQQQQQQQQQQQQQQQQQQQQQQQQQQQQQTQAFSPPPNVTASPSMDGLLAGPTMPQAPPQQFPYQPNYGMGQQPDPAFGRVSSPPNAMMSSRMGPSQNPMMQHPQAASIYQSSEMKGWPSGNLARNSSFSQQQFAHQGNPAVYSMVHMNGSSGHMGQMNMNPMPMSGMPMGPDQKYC
Peroxisome proliferator-activated receptor gamma (Homo sapiens), sequence (P37231 whole entry, looked up): as the sequence (P37231 whole entry, looked up) above
Neuropeptide Y receptor type 1 (Homo sapiens), sequence (P25929 whole entry, looked up): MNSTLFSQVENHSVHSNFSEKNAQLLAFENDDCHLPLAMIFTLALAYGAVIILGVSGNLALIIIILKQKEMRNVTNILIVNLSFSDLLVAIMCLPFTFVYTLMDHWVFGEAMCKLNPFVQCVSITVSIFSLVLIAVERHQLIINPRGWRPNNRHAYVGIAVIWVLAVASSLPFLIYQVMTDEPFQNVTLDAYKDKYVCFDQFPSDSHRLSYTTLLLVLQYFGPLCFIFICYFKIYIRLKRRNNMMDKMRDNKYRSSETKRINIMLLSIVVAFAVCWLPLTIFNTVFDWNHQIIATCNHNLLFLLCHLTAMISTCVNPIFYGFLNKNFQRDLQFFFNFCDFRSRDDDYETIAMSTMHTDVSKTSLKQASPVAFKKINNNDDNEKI
Neuropeptide Y receptor type 2 (Homo sapiens), sequence (P49146 whole entry, looked up): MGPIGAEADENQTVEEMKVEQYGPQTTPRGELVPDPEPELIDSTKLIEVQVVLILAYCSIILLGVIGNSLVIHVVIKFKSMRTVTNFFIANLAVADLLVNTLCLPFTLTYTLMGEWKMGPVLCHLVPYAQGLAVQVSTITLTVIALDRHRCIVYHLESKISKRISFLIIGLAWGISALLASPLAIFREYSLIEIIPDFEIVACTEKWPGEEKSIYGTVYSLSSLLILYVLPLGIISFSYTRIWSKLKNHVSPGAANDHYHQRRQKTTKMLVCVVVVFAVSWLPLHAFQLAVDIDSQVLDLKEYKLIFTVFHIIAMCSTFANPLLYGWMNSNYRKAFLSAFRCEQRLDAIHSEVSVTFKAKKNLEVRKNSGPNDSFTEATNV
Photoreceptor-specific nuclear receptor (Homo sapiens), sequence (Q9Y5X4 whole entry, looked up, the tested form may be a part): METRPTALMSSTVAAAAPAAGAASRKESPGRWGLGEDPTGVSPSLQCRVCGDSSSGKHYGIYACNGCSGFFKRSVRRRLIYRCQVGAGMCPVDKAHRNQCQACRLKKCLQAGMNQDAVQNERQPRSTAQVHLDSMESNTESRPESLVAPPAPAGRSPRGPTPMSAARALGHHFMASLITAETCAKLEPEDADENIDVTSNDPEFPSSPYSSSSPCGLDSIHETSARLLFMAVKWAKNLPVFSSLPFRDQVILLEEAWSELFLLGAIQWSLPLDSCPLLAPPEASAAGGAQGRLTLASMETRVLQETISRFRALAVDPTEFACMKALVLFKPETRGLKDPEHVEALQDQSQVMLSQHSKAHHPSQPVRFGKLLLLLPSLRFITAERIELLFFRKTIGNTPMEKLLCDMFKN
Nuclear receptor coactivator 3 (Homo sapiens), sequence (Q9Y6Q9 whole entry, looked up, the tested form may be a part): as the sequence (Q9Y6Q9 whole entry, looked up) above
Nuclear receptor subfamily 5 group A member 2 (Homo sapiens), sequence (O00482 whole entry, looked up): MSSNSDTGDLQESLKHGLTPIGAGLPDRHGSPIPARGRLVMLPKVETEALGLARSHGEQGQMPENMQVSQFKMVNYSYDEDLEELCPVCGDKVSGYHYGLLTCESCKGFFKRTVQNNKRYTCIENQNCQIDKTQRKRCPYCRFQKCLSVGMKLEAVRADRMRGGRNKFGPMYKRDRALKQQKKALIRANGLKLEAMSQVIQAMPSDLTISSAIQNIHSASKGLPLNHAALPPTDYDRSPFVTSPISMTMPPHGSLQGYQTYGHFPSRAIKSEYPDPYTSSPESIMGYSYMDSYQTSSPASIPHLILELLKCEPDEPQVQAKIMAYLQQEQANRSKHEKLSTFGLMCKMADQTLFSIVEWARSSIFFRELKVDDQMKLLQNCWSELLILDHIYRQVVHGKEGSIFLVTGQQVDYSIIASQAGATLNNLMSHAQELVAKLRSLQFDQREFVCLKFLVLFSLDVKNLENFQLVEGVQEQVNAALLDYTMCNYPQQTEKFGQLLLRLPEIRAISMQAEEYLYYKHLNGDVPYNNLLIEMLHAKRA

Turning to `C[C@@H](NC(=O)OC(C)(C)C)c1nnc(S(=O)(=O)Cc2ccccc2)o1`, the values for the inhibition in [1] and in experiment [2] were 83.4% (active) and 36.6%, respectively.
For the compound `Cc1ccc(-c2cc(C(=O)NCc3cn(C)nc3C)c3cc(Br)ccc3n2)cc1`, the activation is 25.7% (active) in [3], 15.9% in experiment [4] and 16.9% in experiment [5].
The corresponding values for `CC(C(=O)N1CCOCC1)N1c2cccc3cccc(c23)S1(=O)=O` (stereo not drawn) are -0.94%, 1.12% and 1.88%.
For `COc1ccc(-c2csc(NC3OC(=O)c4ccccc43)n2)cc1` (stereo not drawn), the inhibition (as a rule, the relative decrease from the control value, in per cent) in experiment [1] was 19.3%; in [2], -6.85%.
Regarding `CCc1ccc(-n2c(SCc3cc(=O)n4cc(Br)ccc4n3)nc3[nH]ncc3c2=O)cc1`, the activation in experiment [3] is 40.9% (active); in experiment [4] it was 26.6% (active); in experiment [5], 28.8% (active).
On to `COc1ccc2c(Cl)c(-c3nnco3)sc2c1`, for which the activation in experiment [3] is 20.4%; in [4], 13.6%; in [5] it was 13.6%.
Turning to `C=CS(=O)c1sc(Cl)c(N2CCOCC2)c1[N+](=O)[O-]` (stereo not drawn), the inhibition in experiment [1] is 102% (active); in experiment [2] it was 12.4%.
In the case of `CCn1c(=O)cc(SCC(=O)NCc2ccc3c(c2)OCO3)c2ccccc21`, the activation is 22.7% (active) in experiment [3], 15.8% in [4] and 18.1% in experiment [5].
For `Cc1nc(-c2ccccc2)sc1-c1nc(-c2ccccc2)ncc1S(=O)(=O)c1ccccc1`, the figures for the activation in experiment [3], in experiment [4] and in experiment [5] were 48.5% (active), 29.3% (active) and 22.7%, respectively.
On to `O=C(CC(O)(C(F)(F)F)C(F)(F)F)Nc1ccc(Cl)c(Cl)c1`, for which the inhibition in [1] was 37.4% (active); in experiment [2] it was 8.72%; in [9] it was -7.55%; in [11], 16.9% (active); in [12], 21.6% (active); in [13] it was 16.9%. Also, the inhibition in [14] is 58.7% (active); in [15] it was 65.2% (active); in [16], 46.4%; in experiment [17], 74.2% (active); in [18], 99.8% (active); in [19] it was 89.7% (active). In addition, the inhibition in experiment [20] was 74.3% (active); in [21], 102% (active); in [22], 90.4% (active); in [23], 88.5% (active); in experiment [24], 16.8% (active); in experiment [25], 20.4% (active). The inhibition in experiment [26] was 22.1% (active); in experiment [27], 20.4% (active); in experiment [28] it was 62.1% (active). Moreover, the activation in experiment [6] was 17%; in experiment [7], -22.8%; in experiment [8], -13.7%; in experiment [10] it was 11.5% (active).
Take `O=C(/C=C/c1ccc(Cl)cc1Cl)c1cccnc1`: the inhibition in [1] is 43.4% (active); in experiment [2] it was 23.6%.
In the case of `Cc1ccc2[nH]c(=O)c(CN(CCCN(C)C)C(=O)Nc3cccc(Cl)c3)cc2c1`, the inhibition in experiment [29] is -15.6%; in experiment [30], 6.49%.

(Values after PubChem BioAssay.)
